The structures appear in SMILES notation. Results filed as inconclusive are left out. A number with no mark means an inactive call. Activity calls are given as the source filed them. The call rests on the fitted dose curve; in most records, active means well fitted inhibition curve with a large enough effect; inconclusive means small, poorly fitted or top-dose-only effect; inactive means flat fitted curve, though single readings scatter.
On the % scale 0 is the no-effect control and ±100 the full control effect; potency means the concentration at half of the fitted maximal effect.

Sequence of Dual specificity protein kinase CLK4 (Homo sapiens) (Q9HAZ1 whole entry, looked up): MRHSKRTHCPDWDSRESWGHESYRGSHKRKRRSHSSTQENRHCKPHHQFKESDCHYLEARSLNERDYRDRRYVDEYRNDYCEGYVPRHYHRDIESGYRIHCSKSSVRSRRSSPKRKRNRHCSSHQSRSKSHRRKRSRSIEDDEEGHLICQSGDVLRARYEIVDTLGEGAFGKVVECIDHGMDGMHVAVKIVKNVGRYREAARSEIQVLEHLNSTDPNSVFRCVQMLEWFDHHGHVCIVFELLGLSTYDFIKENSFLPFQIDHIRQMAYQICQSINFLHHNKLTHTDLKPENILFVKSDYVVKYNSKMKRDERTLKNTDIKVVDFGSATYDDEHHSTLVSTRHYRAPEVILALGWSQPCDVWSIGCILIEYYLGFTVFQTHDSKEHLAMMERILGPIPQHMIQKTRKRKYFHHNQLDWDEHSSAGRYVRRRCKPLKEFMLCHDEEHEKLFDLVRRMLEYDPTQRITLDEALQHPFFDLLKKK

The assay addresses Dual specificity protein kinase CLK4 (Homo sapiens) (UniProt Q9HAZ1). In words: qHTS Assay for Inhibitors of CDC-like Kinase 4 (Kinase-Glo Assay) (AID 1770). Further: nearly all actives have a fitted effect of over 65% in size. The settings on record: recombinant Clk4, Kinase-Glo ATP depletion luminescence; series mostly up to 66.7 µM; activity, negative = inhibition: at the top concentration. The procedure: NIH Molecular Libraries Probe Production Centers Network [MLPCN] NIH Chemical Genomics Center [NCGC] MLPCN Grant: 1R03MH084827-01 Assay Submitter (PI): Tom Misteli NCGC Assay Overview: Clk4 (Invitrogen, cat# PV3839) was assayed using ATP and the RS repeat peptide (AnaSpec cat # 61722) as substrates. Following the Clk4 reaction, the remaining ATP levels were detected using Promega Kinase-Glo technology wherein the remaining ATP from the kinase reaction is detected using Ultra-Glo luciferase and D-luciferin which generates a bioluminescence signal from the ATP. The positive control for the assay was TG003 (Sigma-Aldrich, cat# 300801-52-9) which has been described as an inhibitor of Clk 4[1].
NCGC Assay Protocol Summary: Two uL/well of substrate-buffer solution (100 uM RS peptide, 1 uM ATP, 25 mM Tris pH7.5, 10 mM MgCl2, 0.5 mM EGTA, 2.5 mM DTT, 0.01% Triton X-100 final concentration) was dispensed into 1536-well, assay plates (Greiner, solid white medium-binding plates) with Aurora Discovery BioRAPTR Flying Reagent Dispenser (FRD; Beckton-Dickenson). Using a Kalypsys pin tool equipped with a 1536-pin tool, 23 nL of compound solution was transferred to the assay plate. One uL/ well Clk4-buffer solution (25 nM Clk4, 25 mM Tris pH 7.5, 10 mM MgCl2, 0.5 mM EGTA, 2.5 mM DTT, 0.01% Triton X-100, final concentrations) was then added using the FRD yielding a total kinase reaction volume of 3 uL/ well. After 4.5 hours of room temperature incubation, 3 uL Kinase-Glo reagent was added for a final assay volume of 6 uL/ well. Luminescence was detected with the ViewLux plate reader (Perkin Elmer, Waltham, MA) after 5 min incubation using a 5 second exposure time and 2x binning.
Take `Cc1noc(C)c1-c1cncnc1N(C)Cc1ccco1`: the “activity, negative = inhibition” value is 4.73%.

With `CN(C)c1ncc2nc(-c3cccc(C#N)c3)c(=O)n(CCC#N)c2n1`, the “activity, negative = inhibition” value was -0.572%. For `COc1cccc(Cn2c(=O)c(-c3cn(C)c4ccccc34)nc3cnc(N4CCNCC4)nc32)c1`, the “activity, negative = inhibition” value was -7.22%. As for `CS(=O)(=O)Nc1cccc(-c2ccc3ncnc(N4CCNCC4)c3c2)c1`, the Potency was 6.31 µM (active). `CN(C)c1ncnc2ccc(-c3cccnc3)cc12`: the Potency is 7.94 µM (active).

As to `Cn1c(=O)c(-c2ccc(Cl)cc2)nc2cnc(N3CCOCC3)nc21`, the “activity, negative = inhibition” value was 0.601%. Still for that read-out and setting: the result for `CN(C)c1ncc2nc(-c3cccs3)c(=O)n(C[C@H]3CCCO3)c2n1` reads -3.22%. For `COc1ccc(-c2nc3cnc(N4CCOCC4)nc3n(C[C@H]3CCCO3)c2=O)cc1`, the “activity, negative = inhibition” value was -0.565%. Consider `FC(F)(F)c1ccccc1-c1nccc(N2CCNCC2)n1`, for which the “activity, negative = inhibition” value is -8.78%. Turning to `CC(=O)NCCNc1ncnc2ccc(-c3ccoc3)cc12`, the Potency is 0.891 µM (active). Regarding `COCCNc1nc(-c2ccccc2OC)nc2ccccc12`, the “activity, negative = inhibition” value was -13.9%. Regarding `COCCn1c(=O)c(-c2ccc(F)cc2)nc2cnc(N3CCOCC3)nc21`, the “activity, negative = inhibition” value is -3.1%.

Take `O=c1c(-c2cc(F)cc(F)c2)nc2cnc(N3CCOCC3)nc2n1C[C@H]1CCCO1`: the “activity, negative = inhibition” value is -0.622%. `COc1ccc(-c2nc3cnc(Nc4ccccc4)nc3n(C[C@H]3CCCO3)c2=O)cc1`: the “activity, negative = inhibition” value is -16.4%. Consider `COc1cccc(Cn2c(=O)c(-c3ccccc3)nc3cnc(N4CCNCC4)nc32)c1`, for which the “activity, negative = inhibition” value is -4.96%. Turning to `O=c1c(-c2ccc(Cl)cc2)nc2cnc(N3CCOCC3)nc2n1C[C@H]1CCCO1`, the “activity, negative = inhibition” value was -4.31%.

Consider `O=c1cnc2cnc(Nc3ccccc3)nc2n1C1CC1`, for which the Potency was 2 µM (active). With `COc1ccc(Oc2ncc3nc(C)c(=O)n(C[C@H]4CCCO4)c3n2)cc1`, the “activity, negative = inhibition” value was -8.31%. As for `O=c1cnc2cnc(N3CCNCC3)nc2n1Cc1ccc(F)cc1`, the “activity, negative = inhibition” value is -9.91%.

As for `CNc1nc(-c2ccc3c(c2)OCO3)nc2ccccc12`, the Potency was 14.1 µM (active). As for `Cn1c(=O)c(-c2cc(F)cc(F)c2)nc2cnc(N3CCOCC3)nc21`, the “activity, negative = inhibition” value was -1.12%. As for `O=c1c(-c2ccc(F)cc2)nc2cnc(N3CCNCC3)nc2n1-c1ccccc1`, the “activity, negative = inhibition” value is -14.5%.

As for `c1cncc(CNc2ncnc3ccc(-c4ccoc4)cc23)c1`, the Potency was 2.82 µM (active). As to `CN(C)c1ncc2nc(-c3cc(F)cc(F)c3)c(=O)n(C3CC3)c2n1`, the “activity, negative = inhibition” value is -15.2%.

`COc1cccc(-c2ccc3ncnc(N(C)Cc4ccco4)c3c2)c1`: the Potency is 2 µM (active). For the compound `CN1CCN(c2ncc3ncc(=O)n(CCC#N)c3n2)CC1`, the “activity, negative = inhibition” value was -9.03%. `FC(F)(F)c1ccccc1-c1nc(NC2CCNCC2)c2ccccc2n1`: the “activity, negative = inhibition” value was -23.6%.

As for `Cc1nc2cnc(OCc3ccccc3)nc2n(C)c1=O`, the “activity, negative = inhibition” value was 1.16%. Take `CN(C)C(=O)c1ccc(-c2cc(NCc3cccnc3)ncn2)cc1`: the Potency was 15.8 µM (active). As to `Cn1c(=O)c(CCc2ccccc2)nc2cnc(OCc3ccccc3)nc21`, the “activity, negative = inhibition” value was 3.24%.

`COc1ccc(-c2nc3cnc(Nc4cccc(OC)c4)nc3n(C3CC3)c2=O)cc1`: the “activity, negative = inhibition” value was -26.5%. `Cc1noc(C)c1-c1cncnc1NCc1cccnc1`: the “activity, negative = inhibition” value was -0.452%. As for `COCCn1c(=O)c(-c2cccc(C#N)c2)nc2cnc(Oc3ccccc3)nc21`, the “activity, negative = inhibition” value was -6.98%. As for `COc1ccc(-n2c(=O)c(-c3cccs3)nc3cnc(OC)nc32)cc1`, the “activity, negative = inhibition” value was -2.43%. On the same count and under the same terms, the result for `CN(C)Cc1ccccc1-c1cc(N(C)Cc2ccco2)ncn1` reads -2.01%. With `COc1ccc(-c2nc3cnc(N4CCOCC4)nc3n(-c3ccccc3)c2=O)cc1`, the “activity, negative = inhibition” value was 2.54%. Still for that read-out and setting: then `COCCn1c(=O)c(-c2cccc(C#N)c2)nc2cnc(N(C)C)nc21`, with -2.34%. For the compound `Cc1ccccc1-c1ccc2ncnc(NC3CC3)c2c1`, the Potency was 11.2 µM (active). `COc1ncc2nc(-c3cc(F)cc(F)c3)c(=O)n(C)c2n1`: the “activity, negative = inhibition” value is -3.52%. Consider `c1cncc(-c2cncnc2NC2CCNCC2)c1`, for which the “activity, negative = inhibition” value is 0.319%.

(Values after PubChem BioAssay (NCATS).)
